The values that follow come from PubChem BioAssay AID1851 (National Center for Advancing Translational Sciences (NCATS), 2009).

By AC50 is commonly meant the concentration giving half of the maximal activity seen.

In all, about 16,000 compounds went through this assay and about 5,100 (32%) were called active. About 25% were inconclusive and are not listed. The list shows a part of the results. Values without a mark were called inactive. Calls come from the whole dose curve; as a rule, active = well fitted curve in the direction sought with a large enough effect; inconclusive = small, poorly fitted or top-dose-only effect, or effect the other way; inactive = no such curve, though single readings can be large or run the other way.
% is set by controls: 0 for no effect and ±100 for the full control effect.

The target of this assay is Cytochrome P450 3A4 (Homo sapiens) (UniProt P08684). Description: Cytochrome panel assay with activity outcomes. The settings on record: recombinant CYP, pro-luciferin dealkylation, luminescence, p450-cyp3a4; series mostly up to 57.1 µM; activity, negative = inhibition: at the top concentration.
Sequence of Cytochrome P450 3A4 (Homo sapiens) (P08684 whole entry, looked up): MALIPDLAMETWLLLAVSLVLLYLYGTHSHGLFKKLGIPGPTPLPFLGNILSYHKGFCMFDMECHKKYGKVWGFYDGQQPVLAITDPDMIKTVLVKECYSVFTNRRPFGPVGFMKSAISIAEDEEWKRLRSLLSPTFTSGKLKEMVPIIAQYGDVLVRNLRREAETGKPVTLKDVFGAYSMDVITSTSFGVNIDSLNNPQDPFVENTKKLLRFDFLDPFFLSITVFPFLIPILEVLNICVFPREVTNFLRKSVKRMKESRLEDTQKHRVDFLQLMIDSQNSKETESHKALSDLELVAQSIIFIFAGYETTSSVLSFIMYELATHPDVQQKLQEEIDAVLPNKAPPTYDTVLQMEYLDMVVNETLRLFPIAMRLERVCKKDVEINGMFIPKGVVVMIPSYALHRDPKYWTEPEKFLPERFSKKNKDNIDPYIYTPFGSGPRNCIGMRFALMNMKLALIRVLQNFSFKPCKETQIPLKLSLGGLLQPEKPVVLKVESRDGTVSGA
As for `Cc1ccc(C(c2nnnn2C2CCCC2)N2CCN3CCCC3C2)cc1` (stereo unspecified), the AC50 was 14.1 µM (active).

`Cc1onc(-c2ccccc2Cl)c1C(=O)NCC(=O)O`: the “activity, negative = inhibition” value was -12.3%.

`Cc1ncc(N=Nc2ccccc2Cl)c(-c2ccccc2)n1`: the “activity, negative = inhibition” value was -21.3%.

As to `COc1cc(C(=O)NCCC(C)C)c([N+](=O)[O-])cc1OC`, the AC50 was 15.8 µM (active).

Take `Cc1cc2c(c(=O)o1)[C@H](O)[C@H]1O[C@@H]1C2=O`: the activity, negative = inhibition is -24.9% [at 11.4 µM].

For the compound `CN(C)Cc1c[nH]c2nc[nH]c(=O)c12`, the activity, negative = inhibition was -2.68% [at 11.4 µM].

Regarding `COc1ccc(-c2csc(NC(=O)CCn3cnc4ccccc4c3=O)n2)cc1OC`, the AC50 was 11.2 µM (active).

Consider `Cc1ccc(S(=O)(=O)NC(=O)Nc2ncn[nH]2)cc1`, for which the activity, negative = inhibition is -2.15% [at 11.4 µM].

Turning to `O=C(O)CCCCCNC(=O)c1ccccc1Br`, the “activity, negative = inhibition” value is -0.958%.

In the case of `O=C(NCc1n[nH]c(=S)n1-c1cccc(Cl)c1)c1ccc(S(=O)(=O)N2CCCC2)cc1`, the AC50 is 4.47 µM (active).

Take `C[C@@H](C(=O)NCCc1c[nH]c2ccccc12)[C@@H]1C[C@@]1(C)[C@@H](NC(=O)OCc1ccccc1)c1ccccc1`: the AC50 was 3.16 µM (active).

Regarding `C[C@@H](C(=O)Nc1ccc2ccccc2c1)[C@H]1C[C@]1(C)[C@H](NP(=O)(c1ccccc1)c1ccccc1)c1ccccc1`, the AC50 was 2 µM (active).

Turning to `O=C(Cc1ccccc1)NC1CCN(S(=O)(=O)c2ccc(C(=O)O)cc2)CC1`, the “activity, negative = inhibition” value was 10.8%.

In the case of `Cc1noc(C)c1-c1ccc2ncnc(NCc3cccs3)c2c1`, the AC50 is 10 µM (active).

Regarding `CCCCC1(C)Nc2ccccc2-c2nc3ccccc3n21` (stereo unspecified), the AC50 was 7.08 µM (active).

Regarding `C[N+]1(NCC[N@@+]2(C)CCc3ccccc3C2)CCCCC1`, the activity, negative = inhibition was 0.246% [at 11.4 µM].

On to `Cn1c2c(c(=O)n(C)c1=O)CN(CCN1CCNCC1)CN2`, for which the “activity, negative = inhibition” value is 1.78%.

For the compound `COc1ccc2nc(N)sc2c1`, the AC50 entry was “inactive”.

Regarding `CCOC(=O)C(C)Sc1nnc(CNC(=O)c2ccc(OC)cc2)n1C1CCCCC1` (stereo unspecified), the AC50 is 0.891 µM (active).

As for `CS[C@]12C(=O)C[C@]3(C)[C@@H](CC[C@@]3(O)C(=O)CO)[C@@H]1CCC1=CC(=O)CC[C@]12C`, the “activity, negative = inhibition” value is -14.7% [at 11.4 µM].

On to `CCOC(=O)C(NC(C)=O)C(OC(C)=O)c1cccc(N(CCO)CCO)c1` (stereo unspecified), for which the “activity, negative = inhibition” value is -20.2%.

For `O=C1c2ccccc2-c2ccc(N(Cc3ccc(Br)cc3)Cc3ccc(Br)cc3)cc21`, the activity, negative = inhibition is 3.02% [at 11.4 µM].

In the case of `Cc1ccc(C2=Nc3ccccc3S[C@@H](c3cccc([N+](=O)[O-])c3)C2)cc1`, the AC50 is 3.98 µM (active).

Take `NNC(=O)CCSc1ccccc1`: the AC50 is 3.98 µM (active).

For the compound `Cc1cc(C)n(-c2ccc(Cl)c(C(=O)O)n2)n1`, the “activity, negative = inhibition” value was -24.8%.

For `CC(C)c1ccc2nc3sc(C(=O)N4CCc5ccccc5C4)c(N)c3cc2c1`, the activity, negative = inhibition was 6.07% [at 2.29 µM].

Regarding `COc1cc(C2C(C#N)=C(N)N(Nc3ccccc3)C3=C2C(=O)CC(C)(C)C3)ccc1OCc1ccccc1` (stereo unspecified), the AC50 is 2.82 µM (active).

Regarding `C=C1CCO[C@@]2([C@H](O)[C@@](C)(O)CO)NC(=O)[C@]1(O)NC2=O`, the activity, negative = inhibition is -2.69% [at 11.4 µM].

For the compound `O=C(COc1ccc(Cl)cc1Cl)N/N=C/CCc1ccccc1`, the AC50 is 11.2 µM (active).

Take `O=C(COc1cccc2ccccc12)NNC(=O)c1cccs1`: the AC50 was 25.1 µM (active).

`COc1cccc(-c2nc(NCCNC(C)=O)c3ccccc3n2)c1`: the AC50 is 12.6 µM (active).

Regarding `COc1ccc(C(C)=O)c(OC(=O)c2ccco2)c1`, the “activity, negative = inhibition” value is -5.71%.

For `CCOc1cc2[nH]c(=O)n(CCC(=O)NCc3ccc(OC)cc3)c(=O)c2cc1OCC`, the AC50 is 3.55 µM (active).

As to `c1ccc2c(c1)oc1c(NCCCn3ccnc3)ncnc12`, the AC50 is 0.631 µM (active).

As to `CCN(CC)C(=O)COc1ccc(S(=O)(=O)N2CCOCC2)cc1`, the activity, negative = inhibition was -4.69% [at 11.4 µM].

Regarding `COc1cccc(-c2noc(Cn3nc(C)c([N+](=O)[O-])c3C)n2)c1`, the AC50 was 14.1 µM (active).

For the compound `C=CCOC(=O)/C(=C\c1cccc2ccccc12)NC(=O)c1ccccc1`, the AC50 is 0.2 µM (active).

Turning to `Cc1cccc(CNc2ncncc2-c2ccccc2C(F)(F)F)c1`, the AC50 is 0.0794 µM (active).

Consider `C=CCn1c(SCC(=O)Nc2c(C)n(C)n(-c3ccccc3)c2=O)nc2sc(C)c(-c3ccccc3)c2c1=O`, for which the AC50 is 2.51 µM (active).

As to `CCOc1ccc(NC(=S)NC(=O)/C=C/c2ccc(OC)c(OC)c2)c([N+](=O)[O-])c1`, the “activity, negative = inhibition” value was 12.7%.

As to `NC(=O)N[C@H]1NC(=O)NC1=O`, the activity, negative = inhibition was -8.61% [at 25.6 µM].

With `COc1n[nH]c2nncnc12`, the “activity, negative = inhibition” value is 3.1%.

In the case of `Cc1nc2c(ccc3nc(NC(=O)c4ccc5c(c4)OCCO5)sc32)s1`, the AC50 is 6.31 µM (active).

Turning to `N[C@@H](C(=O)O)[C@H](CC(=O)O)c1ccc(Cl)cc1`, the “activity, negative = inhibition” value is -10.4%.

Regarding `O=S(=O)(O)c1cc(N=Nc2cccc3ccccc23)c(O)c2ncccc12`, the activity, negative = inhibition was -5.6% [at 11.4 µM].

With `N#[N+]c1ccc(Nc2ccccc2)cc1`, the activity, negative = inhibition is -10.9% [at 11.4 µM].

For the compound `Cc1ccccc1-n1nc2c(c1NC(=O)c1c(-c3ccccc3Cl)noc1C)CSC2`, the AC50 was 1.12 µM (active).

As for `COc1ccccc1CN1CC[C@@]2(CCCN(C(=O)c3cccn3C)C2)C1`, the AC50 is 12.6 µM (active).

Take `Cn1cnnc1SCC(=O)OCN1C(=O)c2ccccc2C1=O`: the “activity, negative = inhibition” value was -1.18%.

As to `Cc1ccccc1S(=O)(=O)O[C@@H]1NS(=O)(=O)c2ccccc21`, the activity, negative = inhibition is -3.69% [at 11.4 µM].

As to `Cc1ccc(C(=O)COC(=O)CNC(=O)Cc2ccccc2)cc1[N+](=O)[O-]`, the “activity, negative = inhibition” value is -4.57%.

With `Cc1nc2cnc(Oc3cccc(Cl)c3)nc2n(CCc2ccccc2)c1=O`, the “activity, negative = inhibition” value was -22.7%.

As to `COC(=O)c1nnn(Cc2ccccc2)c1N`, the “activity, negative = inhibition” value was -10.5%.

On to `COc1ccc(C(=O)NC2CCN(C(=S)Nc3cccc(C)c3)CC2)cc1`, for which the AC50 is 15.8 µM (active).

In the case of `O=C(COc1ccccc1Cl)NC(=S)Nc1cccc(NC(=O)c2ccccc2Cl)c1`, the activity, negative = inhibition was 7.56% [at 2.29 µM].

`Cc1cccc(NC(=O)CSc2nc3nc(C)cc(C)c3c(=O)[nH]2)c1`: the AC50 is 3.55 µM (active).
